A selection: hits, their analogues and other compounds. The true share with any hit is near 3.4%.
MITF inh: inhibitors of human MITF; AlphaScreen MITF homodimerization, bead proximity signal; inhibition, % at 2.6 µM; 650,000 tested, 0.91% active; AID 1259374; in the data active = inhibition above about 50%
TEAD-YAP inh: TEAD-YAP interaction inhibition | 640,000 tested, 1.4% active | HEK-TIYL cells, TEAD-Gal4/YAP UAS-luciferase luminescence | AID 1259422 | inhibition, % at 9.12 µM; in the data active = inhibition above about 32%
GPR151 ag: activators of human GPR151. 650,000 tested, 1% active. activation, % at 11.2 µM. PathHunter beta-arrestin GPR151 cells, luminescence. AID 1508602. Q8TDV0; in the data active = activation above about 4.9%
FBW7 activator: activators of human E3 ligase FBW7 | Q969H0 | AlphaScreen FBW7–phospho-cyclin E peptide binding, activator screen | normalized activity (activation), % at 26.1 µM | 650,000 tested, 0.13% active | AID 1259310; in the data active = normalized activity above about 1.9%;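 note: purified mutant Fbw7 with reduced substrate affinity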
Target sequence (Q969H0 whole entry, looked up): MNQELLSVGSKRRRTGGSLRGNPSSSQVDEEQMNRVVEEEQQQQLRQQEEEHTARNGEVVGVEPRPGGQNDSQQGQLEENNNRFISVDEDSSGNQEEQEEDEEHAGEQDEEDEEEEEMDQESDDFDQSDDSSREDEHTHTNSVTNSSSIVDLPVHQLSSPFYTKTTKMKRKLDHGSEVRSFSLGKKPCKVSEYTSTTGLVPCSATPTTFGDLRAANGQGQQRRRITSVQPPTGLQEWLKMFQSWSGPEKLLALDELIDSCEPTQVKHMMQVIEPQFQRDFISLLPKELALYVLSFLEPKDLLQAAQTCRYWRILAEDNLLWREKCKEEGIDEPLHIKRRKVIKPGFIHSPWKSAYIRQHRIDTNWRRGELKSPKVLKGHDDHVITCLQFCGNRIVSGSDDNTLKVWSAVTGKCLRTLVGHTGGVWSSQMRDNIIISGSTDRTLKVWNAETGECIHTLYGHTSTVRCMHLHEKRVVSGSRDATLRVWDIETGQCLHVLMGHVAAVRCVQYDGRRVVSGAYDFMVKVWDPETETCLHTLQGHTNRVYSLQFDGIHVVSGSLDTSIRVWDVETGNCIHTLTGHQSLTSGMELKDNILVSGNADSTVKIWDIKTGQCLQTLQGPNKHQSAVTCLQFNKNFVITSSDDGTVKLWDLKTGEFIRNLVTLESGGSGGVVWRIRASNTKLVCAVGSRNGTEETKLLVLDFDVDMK
MITF confirm: human MITF inhibition, confirmation | inhibition, % at 2.6 µM | shares compounds with MITF inh | AlphaScreen MITF homodimerization, biotin/His-MITF beads | 4,700 tested, 16% active;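 active = inhibition above a cutoff derived from the DMSO control wells, cut at about 28% in these data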;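 note: inhibitors lower the bead chemiluminescence by keeping MITF from dimerizing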
AS interf DR: optically interferes with AlphaScreen signal in dose response; 480 tested, 6% active; AID 1259373; shares compounds with MITF inh; AlphaScreen optical interference counterscreen, cell-free; IC50, µM; call rule not given here
AS interf ctr: optically interferes with AlphaScreen signal; AID 1259376; inhibition, % at 2.6 µM; shares compounds with MITF inh; 4,700 tested, 7.6% active; LysRS AlphaScreen counterscreen, signal interference, triplicate;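 active = inhibition above a cutoff derived from the DMSO control wells, cut at about 30% in these data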
Each line names hits and unclear results; the compound was inactive in the other large screens (follow-up assays come after a bar, where shown).

CC(=O)Nc1cccc(NC(=O)c2cc([N+](=O)[O-])ccc2Cl)c1	none
COC(=O)CCN1CCN(S(=O)(=O)c2ccc(OC)cc2)CC1	MITF inh 60 | MITF confirm inactive | AS interf ctr inactive
COc1cc(CN2CCN(Cc3ccccc3Cl)CC2)c([N+](=O)[O-])cc1OC	MITF inh 82.3 | MITF confirm inactive | AS interf ctr inactive
CC(C)CCC1=NN(C(=O)C(=O)NCCc2ccccc2)C(O)(C(F)(F)F)C1 (centres undefined)	none
Fc1ccc(-c2cc(NCCCn3ccnc3)nc(-c3ccccc3)n2)cc1	MITF inh 55 | MITF confirm 34 | AS interf ctr 42
O=c1[nH]c2nonc2nc1Nc1ccc(Cl)cc1	none
CCOc1ccccc1N(CC(=O)Nc1cccc(F)c1)S(C)(=O)=O	none
COc1ccc(C2CC(c3ccc(I)cc3)Nc3nnnn32)cc1 (centres undefined)	none
O=S(=O)(NCC(c1cccs1)S(=O)(=O)c1ccc(Cl)cc1)c1cccs1 (centres undefined)	MITF inh 73.3 | MITF confirm inactive | AS interf ctr inactive
CCN1CCN(CCOc2cc(C)ccc2Cl)CC1	MITF inh 72 | MITF confirm inactive | AS interf ctr inactive
Cc1ccc(NC(=O)c2sc3nc4c(c(-c5ccco5)c3c2N)CCCC4)cc1	MITF inh 51.2 | MITF confirm inactive | AS interf ctr inactive
Cc1ccc(NC(=O)CN2C(=O)C(C(C)C)Oc3ccccc32)nc1 (centres undefined)	none
CCOC(=O)CC1C(C(=O)OCC)=[N+]([O-])OC1C(=O)OCC (centres undefined)	MITF inh 63.8 | MITF confirm inactive | AS interf ctr inactive
O=C(CNCCc1ccc(Cl)cc1)NCc1ccc2c(c1)OCO2	MITF inh 60.0 | MITF confirm inactive | AS interf ctr inactive
Cc1nc2nc[nH]n2c(=O)c1NS(=O)(=O)c1ccc2c(c1)n(C)c(=O)n2C	MITF inh 64 | MITF confirm inactive | AS interf ctr inactive
COCCCNc1ncnc2sc(C)c(C)c12	MITF inh 68 | MITF confirm inactive | AS interf ctr inactive
CCOC(=O)c1c(C)oc2ccc(N(C(=O)c3ccc([N+](=O)[O-])cc3)S(=O)(=O)c3ccc4ccccc4c3)cc12	none
N#CCSc1nc2ccccc2c(=O)n1NC(=O)c1ccccc1	MITF inh 66.9, TEAD-YAP inh 82.5 | MITF confirm inactive | AS interf ctr inactive
NC(C(=O)N1CCC(Nc2ccc3[nH]ncc3c2)CC1)c1ccc(Cl)cc1 (centres undefined)	MITF inh 74 | MITF confirm inactive | AS interf ctr inactive
COc1ccc(NC(=O)CNCCN2CCOCC2)cc1	MITF inh 93.2 | MITF confirm inactive | AS interf ctr inactive
O=C(NCCSc1ccccc1)c1cccnc1	MITF inh 77 | MITF confirm inactive | AS interf ctr inactive
CC(C)(S)C(=O)N[C@@H](CS)C(=O)O	none
Cc1ccc(C2=NN(C(=O)Cc3ccc([N+](=O)[O-])cc3)C(O)(C(F)(F)F)C2)cc1 (centres undefined)	none
Cc1cccc(Nc2ccc(NCCNC(=O)c3ccc(F)cc3)nn2)n1	none
O=S(=O)(NCC(c1ccc(F)cc1)N1CCOCC1)c1ccc2c(c1)OCCO2 (centres undefined)	MITF inh 55.3 | MITF confirm inactive | AS interf ctr inactive
COc1cccc(CNCC(=O)NCc2ccc3c(c2)OCO3)c1	MITF inh 59.5 | MITF confirm inactive | AS interf ctr inactive
COc1cccc(CN2CCC(CNc3ccc(-c4ccncc4)cc3)C2)c1 (centres undefined)	MITF inh 63 | MITF confirm 61 | AS interf DR inactive | AS interf ctr inactive
CN(C)CCOc1cccc(C(F)(F)F)c1	MITF inh 88 | MITF confirm inactive | AS interf ctr inactive
CC(C)CN1C(=O)C(=O)N(CC(=O)NC2CCCc3ccccc32)C1=O (centres undefined)	none
Cc1cccc(NC(=O)c2ccc(N3C(=O)C4C5C=CC(C5)C4C3=O)cc2)c1 (centres undefined)	MITF inh 76 | MITF confirm inactive | AS interf ctr inactive
COc1ccc(OC)c(NC(=O)CN(C)CC(=O)Nc2ccccc2Br)c1	MITF inh 74.1 | MITF confirm inactive | AS interf ctr inactive
Cc1ccc(C)c(C(=O)Nc2ccccc2F)c1	MITF inh 83.6 | MITF confirm inactive | AS interf ctr inactive
O=C(Nc1ccc([N+](=O)[O-])cc1Cl)c1cc2ncc(Br)cn2n1	none
CCOC(=O)c1c(-c2ccc(C)o2)csc1NC(=O)CN1CCCCC1C (centres undefined)	MITF inh 56.5 | MITF confirm inactive | AS interf ctr 39.3
Cc1ccc(S(=O)(=O)N(C(=O)NC(=O)Nc2ccc(S(=O)(=O)Nc3nc(C)cc(C)n3)cc2)c2ccc(Cl)cc2)cc1	none
COc1cc(OC)c(OC)cc1CN1CCN(C(=O)c2ccncc2)CC1	MITF inh 56 | MITF confirm inactive | AS interf ctr inactive
O=C(CN1CCN(C(=O)NCc2cccs2)CC1)c1ccco1	MITF inh 57.5 | MITF confirm inactive | AS interf ctr inactive
CC1CCCCN1Cc1ccccc1C#N (centres undefined)	MITF inh 71.1 | MITF confirm inactive | AS interf ctr inactive
CCC(C(=O)Nc1ccccc1C(=O)NC(C)C)c1ccccc1 (centres undefined)	none
C#CCNc1c(C)c(C)nc2ncnn12	MITF inh 68 | MITF confirm inactive | AS interf ctr inactive
CCOc1ccc(CN2CCC(C(=O)N3CCN(c4ccccc4F)CC3)CC2)cc1	none
O=C(Nc1ccccc1F)N1CCC(CO)(Cc2ccc(Cl)cc2)CC1	none
Cc1ccc2nsnc2c1NC(=O)c1ncn[nH]1	MITF inh 53 | MITF confirm inactive | AS interf ctr inactive
COc1ccc(S(=O)(=O)N2CCCCC2)cc1NC(=O)c1cc(C)nc2ccccc12	none
c1ccc(Cc2nc3cnccn3c2NCc2ccc3c(c2)OCO3)cc1	MITF inh 68 | MITF confirm inactive | AS interf ctr inactive
CC1CCN(c2c(NCc3ccc(C(=O)NC4CCCC(C)C4C)cc3)c(=O)c2=O)CC1 (centres undefined)	none
CCCOC(=O)C1=C(C)NC2=C(C(=O)CC(c3ccc(OC)c(OC)c3)C2)C1c1ccc(Cl)cc1Cl (centres undefined)	none
CCN1CCN(CCCOc2ccc(Cl)cc2Br)CC1	MITF inh 68 | MITF confirm inactive | AS interf ctr inactive
CCCCCCOc1ccc(C(=O)Nc2nc3ccccc3s2)cc1	none
Cc1ccc([N+](=O)[O-])c(OCCCN2CCN(Cc3ccccc3)CC2)c1	none
COc1ccc(CN2CCN(Cc3ccc(Cl)cc3)CC2)c(OC)c1OC	MITF inh 82 | MITF confirm inactive | AS interf ctr inactive
COc1ccc(C(=O)N2CCN(Cc3cccc4ccccc34)CC2)cc1	MITF inh 59.2 | MITF confirm inactive | AS interf ctr inactive
O=C1C(=O)N(CCN2CCOCC2)c2ccccc21	none
COc1cccc(/C=N/NC(=O)CC(=O)NC2CCCCC2)c1	none
